Bioassay records: PubChem, Johns Hopkins Ion Channel Center
An excerpt weighted towards active compounds, which were near 1.6% of everything screened.
KCNQ2 inh – rat KCNQ2 potassium channel inhibitors, primary screen, cell-based, CHO-K1, FluxOR thallium flux, B-score; Potassium voltage-gated channel subfamily KQT member 2 (Rattus norvegicus), O88943; 20 min; hits give low values; B-score at 10 µM; actives 1.1% (n = 310,000);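 active = fluorescence ratio B-score at most minus 3 library SDs, with starting brightness B-score within 2 library SDs, cut at about -5.5 in these data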
Target sequence (O88943 whole entry, looked up): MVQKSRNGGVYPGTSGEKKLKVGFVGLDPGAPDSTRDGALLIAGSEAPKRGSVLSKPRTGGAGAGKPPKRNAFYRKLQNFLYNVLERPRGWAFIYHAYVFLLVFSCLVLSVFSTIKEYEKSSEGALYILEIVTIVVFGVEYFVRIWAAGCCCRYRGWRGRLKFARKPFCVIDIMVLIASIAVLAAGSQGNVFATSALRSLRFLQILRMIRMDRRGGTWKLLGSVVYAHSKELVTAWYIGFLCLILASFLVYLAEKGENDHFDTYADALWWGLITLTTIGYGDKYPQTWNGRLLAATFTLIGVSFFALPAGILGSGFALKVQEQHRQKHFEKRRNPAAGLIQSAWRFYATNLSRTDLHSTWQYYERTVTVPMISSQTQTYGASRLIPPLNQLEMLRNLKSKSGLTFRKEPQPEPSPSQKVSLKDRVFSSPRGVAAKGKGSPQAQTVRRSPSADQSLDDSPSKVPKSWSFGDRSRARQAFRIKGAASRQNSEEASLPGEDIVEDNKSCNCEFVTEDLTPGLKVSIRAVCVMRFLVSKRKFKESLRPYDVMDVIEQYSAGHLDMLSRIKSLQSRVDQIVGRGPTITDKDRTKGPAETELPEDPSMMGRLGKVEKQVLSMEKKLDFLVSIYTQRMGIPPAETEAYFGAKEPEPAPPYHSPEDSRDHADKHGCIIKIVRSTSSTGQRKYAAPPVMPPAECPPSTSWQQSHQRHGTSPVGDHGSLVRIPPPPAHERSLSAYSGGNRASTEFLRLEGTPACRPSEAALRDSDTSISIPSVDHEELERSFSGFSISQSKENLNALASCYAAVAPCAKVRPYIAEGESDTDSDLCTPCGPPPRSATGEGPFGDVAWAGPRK
KCNQ2 pot – potentiators of rat KCNQ2 potassium channel | Potassium voltage-gated channel subfamily KQT member 2 (Rattus norvegicus), O88943 | CHO-K1 KCNQ2, FluxOR thallium flux fluorescence; hits give high values | B-score at 10 µM | actives 0.54% (n = 310,000);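 active = fluorescence ratio B-score at least 3 SD of library B-scores, with initial fluorescence B-score within 3 of them, cut at about 5.3 in these data; same plate scores as AID 2156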;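 also: B-score of peak minus minimum over baseline fluorescence ratio after K+ and Tl+ stimulus; positive B-score means potentiation of KCNQ2 with more thallium influx and brighter signal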
KCNQ2 block conf – rat KCNQ2 potassium channel inhibitors, confirmation, cell-based, thallium flux; actives 57% (n = 1,000); KCNQ2-expressing cells, inhibition; hits give low values; AID 493025, 2011; activity change, negative = inhibition, % at 10 µM; shares compounds with KCNQ2 inh;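 also: 0% = vehicle wells and values are ratio percent relative to vehicle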
KCNQ1 spec – human KCNQ1 channel inhibition, counter-screen for KCNQ2 inhibitor project, cell-based, FluxOR thallium flux. shares compounds with KCNQ2 inh. KCNQ1-expressing cells, FluxOR thallium flux fluorescence; hits give low values. activity change, negative = inhibition, % at 10 µM. actives 15% (n = 1,000). AID 493026, 2011;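 active = activity change at least 3 SD of negative controls below their mean in both duplicate wells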;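 also: CHO cells stably transfected with KCNQ1 and depolarized by potassium stimulus; peak minus minimum fluorescence over baseline after thallium addition; 0% = vehicle negative control and -100% = blank without thallium stimulus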
CHO parental ctr – thallium flux change in parental CHO cells, counter-screen for KCNQ2 inhibitor project; shares compounds with KCNQ2 inh; actives 14% (n = 1,000); activity change, % at 10 µM; AID 493029, 2011; hits give low values;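 also: 0% = vehicle negative controls with stimulus buffer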
KCNQ2 patch conf – rat KCNQ2 channel inhibitors, confirmation, cell-based, automated patch clamp, single concentration. shares compounds with KCNQ2 inh. KCNQ2-expressing cells, automated patch clamp current. calls only at 10 µM. actives 49% (n = 550). AID 588531, 2011
Numbers without * were called inactive; i = inactive; nt = no result given; + = active, no number. Unless noted, no rule for the calls is given here.

SMILES | KCNQ2 inh | KCNQ2 pot | KCNQ2 block conf | KCNQ1 spec | CHO parental ctr | others
COc1cc2cc(C(c3nnnn3C3CCCC3)N3CCCCC3)c(=O)[nH]c2cc1OC (configuration not stated) | -7* | -7 | -22%* | i | i | KCNQ2 patch conf=+
COC(=O)/C=C1\N/C(=N/c2nc(C)c3cc(OC)ccc3n2)NC1=O | i | 1.4 | nt | nt | nt
O=C(c1ccc(O)cc1)c1ccc(O)cc1O | i | 1 | nt | nt | nt
COc1ccc(CCN2CC(C(=O)NCCN3CCCC3=O)CCC2=O)cc1 (configuration not stated) | i | 0.69 | nt | nt | nt
Cn1c(-c2ccc3c(c2)OCO3)cnc1NCc1cccc(Cl)c1 | -9* | -9 | i | i | i
COc1ccc(N2C(=O)CSC23C(=O)N2CCCc4cccc3c42)cc1 (configuration not stated) | i | 3.8 | nt | nt | nt
CCc1nc(SCC(=O)N2c3ccccc3CC2C)c2c(C)c(C)sc2n1 (configuration not stated) | -6.7* | -6.7 | -20%* | i | i | KCNQ2 patch conf=i
O=C(NCCC(=O)N(CCc1ccccc1)Cc1ccccc1)c1ccccc1Cl | -6.7* | -6.7 | -32%* | i | i | KCNQ2 patch conf=+
CN(C)/C=C/C(=O)c1ccn(S(=O)(=O)c2ccccc2)c1 | i | 0.88 | nt | nt | nt
Cc1ccccc1CCN(C(=O)Cn1nnc2ccccc21)C(C(=O)NCC1CCCO1)c1nc2ccccc2n1C (configuration not stated) | i | 0.92 | nt | nt | nt
CC(C)=CCc1c(O)cc2c(c1O)C(=O)CC(c1ccccc1)O2 (configuration not stated) | i | 1 | nt | nt | nt
C[C@H](NC(=O)c1ccco1)C(=O)N1CCCC1 | i | 2.2 | nt | nt | nt
CNC(=O)NC(=O)C(OC(=O)Cc1cccc(C(F)(F)F)c1)c1ccccc1 (configuration not stated) | i | 0.12 | nt | nt | nt
O=C(Nn1c(-c2ccccc2)nc2ccccc2c1=O)c1ccco1 | i | 0.08 | nt | nt | nt
Cc1cc(N2C(=O)C(O)=C(C(=O)c3ccc(C)o3)C2c2ccc([N+](=O)[O-])cc2)no1 (configuration not stated) | i | 0.35 | nt | nt | nt
CC(C)c1nc(CNC(=O)CCc2nnc(-c3ccsc3)o2)cs1 | i | 1.4 | nt | nt | nt
COc1ccccc1N(Cc1ccccc1)S(=O)(=O)c1cccc(C(=O)Nc2ccccn2)c1 | i | nt | nt | nt | nt
O=C(O)c1cnc(-c2ccccc2)nc1Oc1ccc(Cl)cc1 | -7.5* | -7.5 | -20%* | i | i | KCNQ2 patch conf=+
CC(C)n1c(=S)[nH]c2cc(Cl)ccc21 | i | 1.9 | nt | nt | nt
COc1ccc(N2C(=O)CSC2c2ccc([N+](=O)[O-])cc2)cc1 (configuration not stated) | i | nt | nt | nt | nt
O=C(Nc1ccc(OC(F)(F)F)cc1)c1cnccn1 | i | 0.1 | nt | nt | nt
O=C(CSc1nnc(Cc2cccs2)n1Cc1ccco1)Nc1ccc(Cl)cc1Cl | -6.9* | -6.9 | i | i | i
CCOc1ccc(NC(=O)CS(=O)(=O)c2cn(CC)c3ccccc23)cc1 | i | 1 | nt | nt | nt
COc1cccc(-c2cc(C(=O)Nc3ccccc3)c3ccccc3n2)c1 | -9.1* | -9.1 | i | i | i
C=CCNC(=O)c1c(CSc2ccc(Cl)cc2)noc1C(=O)NCc1ccccc1 | i | nt | nt | nt | nt
SMILES | KCNQ2 inh | KCNQ2 pot | KCNQ2 block conf | KCNQ1 spec | CHO parental ctr | others
COc1cc(/C=N/NC2=NS(=O)(=O)c3ccccc32)cc(OC)c1OC | i | 1.1 | nt | nt | nt
CCN(CC)CCOc1ccc(Br)cc1 | i | nt | nt | nt | nt
CCOc1cc(N2CCOCC2)c(OCC)cc1NC(=O)COC(=O)c1ccccc1C | i | 0.04 | nt | nt | nt
CSCCNC(=O)c1ccc2nc(C3CCCCC3)oc2c1 | i | 1.1 | nt | nt | nt
COCCNC(=O)c1cn(C)c2ccc(S(=O)(=O)N3CCCCC3)cc2c1=O | i | 1.3 | nt | nt | nt
O=c1c2ccccc2nc(/C=C/c2ccccc2)n1CCCO | i | 2.5 | nt | nt | nt
CC1CCCCC1NC(=O)CCCn1c(=S)[nH]c2ccccc2c1=O (configuration not stated) | i | 1 | nt | nt | nt
CC1CCC(NC(=O)COC(=O)CCC(=O)c2ccc(Cl)s2)CC1 (configuration not stated) | i | 1.4 | nt | nt | nt
CCN(CC)c1ccc(C(=O)NNC(=O)CN2C(=O)NC3(CCCCC3)C2=O)cc1 | i | 1.1 | nt | nt | nt
CC(C)(C)n1nnnc1C(c1ccc(C#N)cc1)N1CCCC2(CCCCC2)C1 (configuration not stated) | -7.1* | -7.1 | -37%* | -38%* | -37%* | KCNQ2 patch conf=i
CCOc1cc(N2CCOCC2)c(OCC)cc1NC(=O)C1CCCC1 | i | 4.2 | nt | nt | nt
CC(NC(=O)C1CCCC1)c1ccc2c(c1)OCCO2 (configuration not stated) | i | 1.8 | nt | nt | nt
O=C(NCc1ccccc1)c1cccc(COc2ccccc2Cl)c1 | -12* | -12 | i | i | i
Cc1nc(CNC(=O)CC2C(=O)NCCN2Cc2ccoc2)nc2c1CCCC2 (configuration not stated) | i | 0.53 | nt | nt | nt
Cc1cccc(N2CCN(S(=O)(=O)c3c(C)[nH]c(C)c3C(=O)N3CCCCC3)CC2)c1C | -5.9* | -5.9 | nt | nt | nt
CC(C)(C)n1nc2c(c1NC(=O)COc1ccc(Cl)cc1)CSC2 | i | nt | nt | nt | nt
C=CCSc1nc2sc3c(c2c(=O)[nH]1)CC(C)(CC)OC3 (configuration not stated) | i | 1.4 | nt | nt | nt
COc1cc(OC)cc(C(=O)Nn2cc(C(=O)Nc3ccccc3F)c3ccccc3c2=O)c1 | -7.1* | -7.1 | i | i | i
Cc1ccc(NC(=O)CN2CCN(CCN=CC3=C(O)CC(c4ccc(C)cc4)CC3=O)CC2)cc1 (configuration not stated) | i | nt | nt | nt | nt
CCOC(=O)CSc1nnc(CNc2ccc(Cl)cc2)n1-c1ccccc1 | -8.9* | -8.9 | i | i | i
COc1cc2c(cc1OC)C(C)N(C(=O)c1cc3c(s1)-c1ccccc1OC3)CC2 (configuration not stated) | -8.4* | -8.4 | i | i | i
COc1ccccc1NC(=O)c1cc(-c2ccc(C)o2)nc2ccccc12 | -8.1* | -8.1 | -34%* | i | i | KCNQ2 patch conf=+
CN(C)CC1CCCCC1OC(=O)c1ccc(Cl)cc1 (configuration not stated) | i | 0.35 | nt | nt | nt
COc1ccc(OC)c(-c2nc(C(=O)NCC3CCCO3)cc3c2[nH]c2ccccc23)c1 (configuration not stated) | i | nt | nt | nt | nt
CCOC(=O)C1CCCN(C(=O)c2cc(Nc3ccc(OC)c(OC)c3)nc3ccccc23)C1 (configuration not stated) | i | nt | nt | nt | nt
CCN(CC)C(=O)C1=C(C)Nc2nc3ccccc3n2C1c1cccc(OC)c1 (configuration not stated) | -7.7* | -7.7 | nt | nt | nt
